tim23-1 inh: inhibits growth of tim23-1 mutant yeast | inhibition, % at 20 µM | actives 1.3% (n = 330,000) | AID 463212 | S. cerevisiae tim23-1 growth, BacTiter-Glo luminescence, 24 h;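 active means growth inhibition of the mutant yeast at or above 50%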;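 further: temperature-sensitive mutant grown at 25 °C; plate controls were DMSO-treated mutant yeast for no effect and medium wells lacking yeast for full effect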
tim10-1 inh: growth inhibitors of tim10-1 mutant yeast. inhibition, % at 20 µM. AID 463190. S. cerevisiae tim10-1 ts strain growth, BacTiter-Glo, 24 h. actives 2.2% (n = 330,000);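 active means inhibition of at least 40%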;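 further: mutant grown at 25 °C; 0% = DMSO wells with yeast and 100% = wells holding no yeast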
PfHsp90 set2: growth inhibition of yeast expressing Plasmodium Hsp90; S. cerevisiae expressing PfHsp90, BacTiter-Glo ATP, 48 h; yeast lacking PDR1 and PDR3 efflux regulators; inhibition, % at 9.4 µM; actives 0.32% (n = 310,000); AID 504621;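 active means every replicate shows inhibition above about 80%, whatever the replicate mean, limit read from the data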;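 further: 0% = DMSO neutral controls and 100% = 20 µM radicicol positive controls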
Rce1 inhib: blocks yeast Ras-converting enzyme. Q03530. yeast membranes, quenched prenylated peptide cleavage fluorescence. calls only. actives 0.27% (n = 290,000);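 active means fall in fluorescence gain of 50% or more versus controls, with final raw signal at or below 3038400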;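 further: plate controls were neutral control wells for no effect and wells lacking membranes for full effect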
Target sequence (Q03530 whole entry, looked up): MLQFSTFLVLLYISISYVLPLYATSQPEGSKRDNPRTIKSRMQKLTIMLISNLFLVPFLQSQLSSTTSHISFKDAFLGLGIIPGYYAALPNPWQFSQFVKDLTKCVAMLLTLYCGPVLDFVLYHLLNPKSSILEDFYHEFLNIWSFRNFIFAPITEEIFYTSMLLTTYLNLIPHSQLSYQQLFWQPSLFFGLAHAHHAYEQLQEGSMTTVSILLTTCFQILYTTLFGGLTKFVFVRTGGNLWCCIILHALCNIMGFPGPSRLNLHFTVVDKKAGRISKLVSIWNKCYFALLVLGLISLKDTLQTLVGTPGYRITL
TIM10 inh: growth inhibitors of TIM10 yeast strain | S. cerevisiae TIM10 strain growth, BacTiter-Glo luminescence, 24 h | inhibition, % at 10 µM | actives 1.4% (n = 330,000) | AID 463195;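 active means inhibition of 40% or more at the single tested concentration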;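 further: wild-type TIM10 isogenic control strain grown at permissive 25 °C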
tim10-1 confirm: confirmation of tim10-1 mutant yeast growth inhibitors; shares compounds with tim10-1 inh; S. cerevisiae tim10-1 ts strain growth, BacTiter-Glo, 24 h; inhibition, % at 20 µM; actives 56% (n = 7,400);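 active means inhibition of yeast growth at or above a set limit in either of two repeat tests at 20 µM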;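 further: tim10-1 mutant grown at permissive 25 °C to find synthetic lethal compounds; 0% = DMSO yeast wells and 100% = medium wells without yeast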
* hit, by the source's call; i = inactive; x = no result given; + = active, no number. Shown are actives, neighbours in structure and some others; about 3.7% of the full set was active somewhere.

SMILES | tim23-1 inh | tim10-1 inh | PfHsp90 set2 | Rce1 inhib | TIM10 inh | tim10-1 confirm
CC(=O)OCCNc1cc(N2CCN(C)CC2)c2noc3c2c1C(=O)c1ccccc1-3 | x | x | 16 | x | x | x
COC(=O)c1ccc(NC(=O)CCN2C(=O)C3C4CCC(C4)C3C2=O)cc1 (configuration not stated) | 16 | 9 | -6 | i | 7 | x
O=S(=O)(NCCCSc1ccccc1)c1ccccc1F | 48 | 42* | 5 | i | 5 | 18
CCC(=O)c1ccc(OCC(=O)OCC(=O)N2CCCc3ccccc32)cc1 | 48 | 43* | 19 | i | 13 | 28
CNc1nc(-c2ccccn2)nnc1-c1ccccc1 | 36 | 45* | 12 | i | 11 | 32*
Cc1cc(C)nc(-n2nc(C)cc2NC(=O)CN2CCCC(C)C2)n1 (configuration not stated) | 13 | 44* | 4 | i | 7 | 4
O=C(c1ccc(Cl)c(S(=O)(=O)Nc2ccccc2C(=O)N2CCc3ccccc3C2)c1)N1CCc2ccccc2C1 | 24 | 37 | -43 | i | 15 | x
CN1CCN(CC(=O)Nc2sc3c(c2C(=O)Nc2ccccc2)CCCC3)CC1 | 8 | 13 | -39 | i | 6 | x
Nc1cccnc1Sc1cccc(Cl)c1 | 33 | 41* | 1 | i | 19 | 30
O=C(c1cc(COc2cccc(C(F)(F)F)c2)on1)N1C[C@@H]2CCC[C@H]1C2 | 37 | 45* | 2 | i | 34 | 34*
S=C(NCC1CCCO1)Nc1ccc(Cl)c(Cl)c1 (configuration not stated) | 29 | 41* | -5 | i | 38 | 26
COc1cc(OC)cc(C(=O)NNC(=S)NCc2ccco2)c1 | -1 | -2 | 5 | i | 12 | x
Cc1cc(C(F)(F)F)c2c(C)nn(-c3ccccc3)c2n1 | -1 | 7 | 4 | x | 10 | x
COc1ccc(NS(=O)(=O)c2ccc(C)c(NC(=O)c3ccc(C)c(S(=O)(=O)N4CCOCC4)c3)c2)cc1 | 12 | -6 | -7 | i | 2 | x
O=C(CN1CCN(S(=O)(=O)c2ccccc2)CC1)Nc1ccc(Cl)c(Cl)c1 | 10 | 43* | x | i | 25 | 30*
Cc1ccc(Sc2ccc([N+](=O)[O-])cc2[N+](=O)[O-])nc1 | 36 | 40* | -18 | i | 26 | 37*
COc1ccccc1NS(=O)(=O)c1cc(C(=O)NCCC(C)C)ccc1F | 5 | -19 | 22 | i | 8 | x
O=C1C(Cc2ccccc2)Nc2ncnc(N3CCc4ccccc4C3)c2N1Cc1ccc(Br)cc1 (configuration not stated) | 40 | 41* | x | i | 23 | 23
N#C/C(=C\c1cccc([N+](=O)[O-])c1)C(=O)Nc1cccnc1 | 28 | 26 | x | x | 1 | x
Cc1ccc(Sc2nnc(Cc3ccccc3)c3ccccc23)cc1 | 34 | 41* | x | x | 24 | 27
S=c1[nH]c2cc(-c3ccccc3)ccc2o1 | 48 | 43* | -79 | i | 31 | 28
N#Cc1ccc(C(=O)NC23CC4CC(CC(C4)C2)C3)cc1 | 26 | 41* | -31 | i | 8 | 4
O=C(CC1SC(=O)N(c2ccccc2)C1=O)Nc1ccccc1 (configuration not stated) | 22 | 38 | -3 | i | 16 | x
CSc1ccc(CCNC(=O)c2cccc3c2C(=O)N(C2CCCCC2)C3)cc1 | 36 | 42* | -27 | i | 23 | 18
Cc1ccc2c(c1)c1c(n2CC(O)Cn2nc(C)c(Br)c2C)CCCC1 (configuration not stated) | 23 | 43* | -63 | i | 7 | 11
SMILES | tim23-1 inh | tim10-1 inh | PfHsp90 set2 | Rce1 inhib | TIM10 inh | tim10-1 confirm
N#C/C(=C\c1ccccc1)C(=O)NNS(=O)(=O)c1cccc([N+](=O)[O-])c1 | 14 | 3 | -4 | x | 0 | x
CCCn1c(=O)c(C(=O)OCC)c(O)c2cc(Br)ccc21 | 19 | 17 | 18 | i | -2 | x
COc1ccc(C(=O)Oc2cc(N)n(S(=O)(=O)c3ccccc3)n2)cc1 | 19 | 40* | -12 | x | 21 | 23
Clc1cccc(CN2CCc3c([nH]c4ccccc34)C2)c1 | 25 | 45* | -9 | x | 35 | 44*
CCCCn1nc(NC(=O)c2cccs2)c2cc3ccccc3nc21 | 49 | 48* | x | i | 25 | 39*
O=C(O)c1ccc(C(=O)C(=O)c2ccccc2)cc1 | 0 | 8 | 16 | i | -1 | x
Cc1cccc(C)c1NC(=O)COC(=O)c1nonc1N | 5 | 10 | -16 | i | 15 | x
COc1cc2ccccc2cc1C(=O)N(CCN(C)C)c1nc2ccc(C)cc2s1 | 20 | 42* | 5 | + | 32 | 14
COc1ccc(-c2cc(C3CCN(C(=O)OC(C)(C)C)CC3)[nH]n2)cc1 | 39 | 44* | x | i | 34 | 39*
COc1ccc(N(CC(=O)Nc2ccc(C)c(C)c2)S(=O)(=O)c2c(C)noc2C)cc1 | 44 | 45* | 15 | i | 13 | 8
Cc1ccc(-c2nnc(NC(=O)c3ccc([N+](=O)[O-])o3)o2)c(C)c1 | 7 | 9 | -54 | i | -19 | x
N#C/C(=C(/O)c1ccc([N+](=O)[O-])o1)c1nc2ccccc2[nH]1 | -3 | -2 | -2 | i | -1 | x
Cc1ccc(N=Nc2c(N)n[nH]c2N)cc1 | 3 | 4 | -4 | i | 5 | x
COc1ccc(OCC(=O)Nc2ccc(S(=O)(=O)N3CCCCCC3)cc2)cc1 | 26 | 31 | -17 | i | 29 | x
CC1CC(C)CN(S(=O)(=O)c2ccc(C(=O)NCc3ccco3)cc2)C1 (configuration not stated) | 22 | 14 | 13 | i | 3 | x
CCC(C(=O)NCc1ccc(C)o1)n1nc(C)c2c(C)n(-c3ccccc3)nc2c1=O (configuration not stated) | 8 | 11 | 8 | i | 6 | x
CC1=CC(=O)C=C(C)C1=NOC(=O)/C=C\c1ccccc1 | 32 | 46* | 4 | x | 37 | 32*
O=C(c1ccc(Oc2ccccc2)cc1)c1nc2c(n1O)CCCC2 | 15 | 41* | x | i | 30 | 16
COc1cccc(NC(=O)N2CCN(c3nc(-c4cccc(OC)c4)cs3)CC2)c1 | 32 | 8 | 14 | i | 24 | x
CC(C(=O)Nc1ccc(C#N)cc1)N1CCN(C(=O)C2CC2)CC1 (configuration not stated) | 6 | 10 | 2 | x | 4 | x
CCn1cnc2cc(NCc3ccc(C)cc3)ccc21 | 6 | -18 | -42 | i | 4 | x
